Among the data in PubChem BioAssay (Tox21) are Potency and outcome values, retold here.

A short description of experiment [1]: qHTS assay to identify small molecule antagonists of the constitutive androstane receptor (CAR) signaling pathway - cell viability counter screen (AID 1224837). Further: nearly all actives have a fitted effect of over 45% in size. The settings on record: HepG2-CYP2B6-hCAR viability, CellTiter-Fluor, 23 h, co-treated with 50 nM CITCO; series mostly up to 92.4 µM. Put shortly:
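Viability was measured with CellTiter-Fluor in a HepG2 line carrying stably transfected hCAR and a CYP2B6-2.2kb construct. Cells were exposed for 23 hr at 37 C to 15 compound concentrations with 50 nM CITCO as agonist.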

Experiment [2] can be described thus: qHTS assay to identify small molecule antagonists of the estrogen related receptor signaling pathway with the pleiotropic PPARgamma coactivator (PGC) from Tox21 10K library - cell viability counter screen (AID 1224840; active means well fitted cell-killing curve with a large enough effect in the repeat runs, not every such curve was filed as active; further: nearly all actives have a fitted effect of over 40% in size; further: potency means the concentration at half of the fitted maximal effect). The settings on record: PGC/ERR reporter cells viability, CellTiter-Fluor, 17.5 h; series mostly up to 92.4 µM. A digest of the protocol:
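Multiplexed viability counter screen in the PGC/ERR cell line: cells treated with DMSO-dissolved compounds for 17.5 hours at 37 C, then viability measured as CellTiter-Fluor fluorescence.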

Experiment [3] can be described thus: qHTS assay to identify small molecule agonists of the hypoxia (HIF-1) signaling pathway - cell viability counter screen (AID 1224844; calls by dose curve; further: nearly all actives have a fitted effect of over 50% in size; further: potency means the concentration at half of the fitted maximal effect). The settings on record: HRE-bla ME-180 viability, CellTiter-Glo luminescence, 17 h; series mostly up to 76.8 µM. Put shortly:
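Cytotoxicity was measured in parallel with the HRE-driven beta-lactamase readout: after 17 hrs of compound exposure at 37C, HRE-bla ME-180 cells received CellTiter-Glo and luminescence was recorded 30 min later.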

Experiment [4] is described as follows: qHTS assay to identify small molecule agonists of H2AX (AID 1224845; active means well fitted activation curve with a large enough effect in the signal ratio in the repeat runs, not every such curve was filed as active; the % refers to the signal ratio; further: potency means the concentration at half of the fitted maximal effect). The settings on record: CHO-K1 phospho-H2AX Ser139 HTRF, 3 h; series mostly up to 154 µM. Put shortly: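 Phospho-H2AX Ser139 measured by HTRF (ex 320 nm; em 665 and 620 nm) after 24 hr antibody incubation. Compounds, 15 concentrations, 0.76% DMSO, were applied to CHO-K1 cells for 3hr at 37C before lysis.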

Experiment [5] is described as follows: qHTS assay to identify small molecule agonists of H2AX - cell viability counter screen (AID 1224847; calls by dose curve; further: nearly all actives have a fitted effect of over 30% in size; further: potency means the concentration at half of the fitted maximal effect). The settings on record: CHO-K1 viability, CellTiter-Glo luminescence, 3 h; series mostly up to 154 µM. Put shortly: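 After overnight plating of 1000 CHO-K1 cells per well, a 15-concentration compound series was applied for 3 hr at 37C. Luminescence from CellTiter-Glo, read following 30 min at room temperature, reflected cell viability.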

Experiment [6] in a line: qHTS RealTime-Glo MT Cell Viability Assay in HepG2 cells - 24 hour (AID 1224867). Further: nearly all actives have a fitted effect of over 50% in size. Further: potency means the concentration at half of the fitted maximal effect. The settings on record: RealTime-Glo luminescence; series mostly up to 76.8 µM. Put shortly:
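Cell number in HepG2 cultures estimated from NanoLuc luminescence generated by metabolic reduction of a prosubstrate by living cells. The homogeneous, nonlytic format allowed repeated reads at 0, 8, 16, 24, 32 and 40 h of compound exposure.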

A short description of experiment [7]: qHTS RealTime-Glo MT Cell Viability Assay in HEK293 cells - 32 hour (AID 1224868). Further: nearly all actives have a fitted effect of over 50% in size. Further: potency means the concentration at half of the fitted maximal effect. The conditions noted are these: RealTime-Glo luminescence; series mostly up to 76.8 µM. A digest of the protocol: (§1)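 Homogeneous bioluminescent viability format in HEK293 cells (600 cells/well). Following 5 h at 37 C/5% CO2, 23 nL compound was pintooled; the signal was measured repeatedly during 40 h incubation.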

Experiment [8] in a line: qHTS RealTime-Glo MT Cell Viability Assay in HepG2 cells - 40 hour (AID 1224870). Further: nearly all actives have a fitted effect of over 50% in size. Further: potency means the concentration at half of the fitted maximal effect. The settings on record: RealTime-Glo luminescence; series mostly up to 76.8 µM. Put shortly:
(§2)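 Real-time viability: cells seeded at 600 per well together with NanoLuc and cell-permeant prosubstrate, compounds added after 5 h incubation. Luminescence tracked at 0, 8, 16, 24, 32 and 40 h of exposure.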

Experiment [9] is described as follows: A CellTox Green Cytotoxicity Assay to monitor cytotoxicity in HEK293 cells - 40 hour (AID 1224871). Further: nearly all actives have a fitted effect of over 45% in size. Further: potency means the concentration at half of the fitted maximal effect. The settings on record: CellTox Green fluorescence; series mostly up to 76.8 µM. A digest of the protocol:
(§3)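 Cells (HEK293, 600/well) and dye reagent are dispensed together. After 5 h at 37 C, 23 nL compound is pinned in. Plates stay at 37 C for 40 h with fluorescence read at 0h, 8h, 16h, 24h, 32h and 40h.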

The nature of experiment [10]: qHTS RealTime-Glo MT Cell Viability Assay in HEK293 cells - 16 hour (AID 1224872). Further: nearly all actives have a fitted effect of over 50% in size. Further: potency means the concentration at half of the fitted maximal effect. The settings on record: RealTime-Glo luminescence; series mostly up to 76.8 µM. A digest of the protocol:
as §1

A short description of experiment [11]: qHTS RealTime-Glo MT Cell Viability Assay in HepG2 cells - 8 hour (AID 1224873). Further: nearly all actives have a fitted effect of over 55% in size. Further: potency means the concentration at half of the fitted maximal effect. The conditions noted are these: RealTime-Glo luminescence; series mostly up to 76.8 µM. Put shortly: as §2
A short description of experiment [12]: qHTS assay to identify small molecule agonists of the hypoxia (HIF-1) signaling pathway (AID 1224846; active means well fitted activation curve with a large enough effect in the signal ratio in the repeat runs, not every such curve was filed as active; the % refers to the signal ratio). The conditions noted are these: HRE-bla ME-180 cells, beta-lactamase ratio, 17 h; series mostly up to 76.8 µM. Put shortly: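 Compounds from the Tox21 10K library, dissolved in DMSO, are tested for induction of a hypoxia response element–controlled beta-lactamase reporter in ME-180 cells. Exposure lasts 17 hrs at 37C after a 5 hr settling period, followed by CCF4-AM FRET substrate.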

A short description of experiment [13]: A CellTox Green Cytotoxicity Assay to monitor cytotoxicity in HEK293 cells - 0 hour (AID 1224869). Further: nearly all actives have a fitted effect of over 50% in size. The settings on record: CellTox Green fluorescence; series mostly up to 76.8 µM. A digest of the protocol: as §3
Experiment [14] deals with Thyrotropin receptor (Homo sapiens) (UniProt P16473). Nature of the experiment: qHTS assay to identify small molecule agonists of the thyroid stimulating hormone receptor (TSHR) signaling pathway (AID 1224843; calls by dose curve; further: nearly all actives have a fitted effect of over 45% in size). The settings on record: TSHR-HEK293 cells, cAMP HTRF, agonist mode, 30 min; series mostly up to 92.4 µM. Put shortly:
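Agonist activity read as cAMP rise via d2/cryptate HTRF competition, 1 h room-temperature detection, in HEK293 cells expressing TSHR. Fifteen-point titrations, each run in triplicate, with a 30 min room-temperature incubation beforehand.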

For experiment [15], the target named is Nuclear receptor subfamily 1 group I member 3 (Homo sapiens) (UniProt Q14994). Nature of the experiment: qHTS assay to identify small molecule antagonists of the constitutive androstane receptor (CAR) signaling pathway (AID 1224838).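 Further: HepG2 cells stably expressing hCAR with CYP2B6 luciferase reporter stimulated by CITCO; nearly all actives have a fitted effect of over 40% in size.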 Further: potency means the concentration at half of the fitted maximal effect. The settings on record: HepG2-CYP2B6-hCAR luciferase, CITCO-stimulated, 24 h; series mostly up to 92.4 µM. Put shortly: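 Antagonist mode used CITCO at a final 50 nM to activate CAR in human hepatoma HepG2 cells carrying stable hCAR and a 2.2 kb CYP2B6 promoter-luciferase construct. Compounds were tested at 15 concentrations over 24 h, with luminescence as the end point.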

The structures appear in SMILES notation. Values joined by “and” are separate entries in the source; they are usually repeats but may differ in a detail not shown here. Identical values can stand only once. Records with an inconclusive call do not appear. A structure can be active in one record and inactive in another. Active and inactive are the calls of the source. Unless noted, the call rests on the fitted dose curve; in most records, active means well fitted curve in the direction sought with a large enough effect in the repeat runs; inconclusive means weak or mixed curves; inactive means no such curve, though single readings can be large; an effect the other way counts as inactive or inconclusive.
On the % scale 0 is the no-effect control and ±100 the full control effect.

Thyrotropin receptor (Homo sapiens), sequence (P16473 whole entry, looked up): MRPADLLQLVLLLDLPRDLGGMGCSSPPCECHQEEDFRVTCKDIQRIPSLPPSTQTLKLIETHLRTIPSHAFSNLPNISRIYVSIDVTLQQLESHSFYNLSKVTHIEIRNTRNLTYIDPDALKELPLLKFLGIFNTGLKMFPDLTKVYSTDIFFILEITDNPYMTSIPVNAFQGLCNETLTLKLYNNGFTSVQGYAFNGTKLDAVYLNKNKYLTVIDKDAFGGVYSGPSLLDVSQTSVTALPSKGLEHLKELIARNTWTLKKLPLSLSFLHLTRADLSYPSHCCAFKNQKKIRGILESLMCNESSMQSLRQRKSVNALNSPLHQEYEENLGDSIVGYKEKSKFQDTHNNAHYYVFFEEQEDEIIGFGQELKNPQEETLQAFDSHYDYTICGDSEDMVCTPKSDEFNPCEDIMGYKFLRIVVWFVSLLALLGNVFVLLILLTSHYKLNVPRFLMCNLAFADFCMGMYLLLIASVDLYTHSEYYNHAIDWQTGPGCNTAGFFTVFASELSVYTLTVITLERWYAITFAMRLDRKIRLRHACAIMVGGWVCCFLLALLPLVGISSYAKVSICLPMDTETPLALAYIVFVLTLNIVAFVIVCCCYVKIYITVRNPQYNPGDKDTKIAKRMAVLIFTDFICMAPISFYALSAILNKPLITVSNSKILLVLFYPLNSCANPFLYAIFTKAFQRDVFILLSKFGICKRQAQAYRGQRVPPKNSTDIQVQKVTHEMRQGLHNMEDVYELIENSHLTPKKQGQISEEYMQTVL
Nuclear receptor subfamily 1 group I member 3 (Homo sapiens), sequence (Q14994 whole entry, looked up): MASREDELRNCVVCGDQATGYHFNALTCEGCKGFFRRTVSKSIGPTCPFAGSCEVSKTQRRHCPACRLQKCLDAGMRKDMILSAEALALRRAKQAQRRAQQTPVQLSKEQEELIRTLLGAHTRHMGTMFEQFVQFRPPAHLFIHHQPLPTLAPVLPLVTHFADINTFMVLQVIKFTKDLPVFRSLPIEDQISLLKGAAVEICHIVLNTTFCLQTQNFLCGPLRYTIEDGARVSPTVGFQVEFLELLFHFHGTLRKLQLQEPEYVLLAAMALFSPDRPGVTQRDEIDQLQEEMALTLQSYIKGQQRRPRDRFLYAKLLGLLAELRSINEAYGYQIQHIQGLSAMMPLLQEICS

On to `N#CS`, for which the Potency entry in [1], in [2], in experiment [3], in [4], in experiment [5] and in experiment [6] was “inactive” each time. Besides, the Potency entry in experiment [7], in [8], in [9], in [10] and in [11] was “inactive” throughout.

As to `CCn1cc[n+](C)c1C`, the Potency entry in experiment [1], in [2], in [3], in experiment [4], in experiment [5] and in experiment [6] was “inactive” each time. Further, the Potency entry in experiment [7], in [8], in [9], in experiment [10] and in experiment [11] was “inactive” each time. In addition, the outcome in experiment [12] was inactive.

As to `CCCCn1cc[n+](C)c1`, the Potency result in [1], in experiment [2], in experiment [3], in [4], in experiment [5] and in [6] was “inactive” throughout. Moreover, the Potency entry in experiment [7], in experiment [9], in experiment [10] and in [11] was “inactive” in each case. For the same compound, the outcome in experiment [12] was inactive. Further, the Potency result in [8] was “inactive and 35.2 µM (active)”.

As for `O=C(O)COc1ccc(Cl)cc1Cl`, the Potency result in [1], in experiment [2], in [3], in experiment [4], in [5] and in experiment [6] was “inactive” throughout. Moreover, the Potency entry in experiment [7], in experiment [13], in [8], in experiment [9], in [10] and in experiment [11] was “inactive” each time. Further, the result in experiment [12] was inactive.

As for `O=[N+]([O-])O`, the Potency entry in experiment [1], in [2], in experiment [14], in experiment [3], in experiment [4] and in [5] was “inactive” in each case. For the same compound, the Potency entry in experiment [6], in experiment [7], in [8], in experiment [9], in experiment [10] and in [11] was “inactive” in each case. Also, in [12], the outcome was inactive.

With `CCCCCCn1cc[n+](C)c1`, the Potency result in [1], in experiment [2], in experiment [3], in experiment [4], in [5] and in experiment [6] was “inactive” in each case. For the same compound, the Potency result in experiment [13], in experiment [9] and in experiment [11] was “inactive” throughout. In addition, the outcome in experiment [12] was inactive. Also, the Potency is 19.7 µM (active) [middle of 5 runs] in experiment [7]; “inactive and 35.4 µM (active)” in experiment [8].

For the compound `CCCn1cc[n+](C)c1`, the Potency entry in [1], in experiment [2], in experiment [14], in [3], in experiment [4] and in experiment [5] was “inactive” throughout. Besides, the Potency result in experiment [6], in experiment [7], in [9], in [10] and in experiment [11] was “inactive” in each case. For the same compound, the outcome in experiment [12] was inactive. Further, the Potency in [8] is 49.4 µM (active) and inactive.

With `CCCCCCCCCCCCn1cc[n+](C)c1`, the Potency entry in experiment [4] and in [13] was “inactive” each time. Further, the outcome in experiment [12] was inactive. Also, the Potency in experiment [11] was 49.4 µM (active) and inactive.

For `Oc1cccc2cccnc12`, the Potency in experiment [15] is 1.38 µM (active) and 770 nM (active) and inactive; in experiment [2], 2.43 µM (active) and inactive; in experiment [3], 1.1 µM (active) and inactive; in experiment [4], 1.43 µM (active) and 3.02 µM (active) and inactive; in [6], “inactive and 3.47 µM (active)”; in experiment [7] it was 20.7 µM (active) and 5.49 µM (active) and inactive. In experiment [8], the Potency entry was “inactive and 3.09 µM (active)”. Moreover, the Potency result in experiment [5], in experiment [13], in [10] and in experiment [11] was “inactive” each time.

Turning to `CCCC[n+]1ccc(C)cc1`, the Potency result in experiment [1], in experiment [2], in [4], in [6], in [7] and in experiment [8] was “inactive” in each case. Further, the Potency entry in experiment [11] was “inactive”. Also, the Potency result is “inactive and 38.7 µM (active)” in experiment [3]; “inactive and 89.3 µM (active)” in experiment [5]; “inactive and 21.8 µM (active)” in experiment [9]; 34.5 µM (active) and inactive in [10]. In experiment [12], the result was inactive.
